Source: PubChem BioAssay
The source made the active and inactive calls.

How the values were obtained:
[1] = system: Plasmodium falciparum Sir2 (PF13_0152, Sir2A); assay: Plasmodium falciparum Sir2A binding compounds – biochemical, small-molecule microarray, 635 nm fluorescence, primary screen (AID 1098); conditions: fluorescence 635 nm, higher = more signal;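 also: score merges spot fluorescence intensity with its signal-to-noise ratio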
[2] = probe aDKK1 binding to arrayed compounds – biochemical, biotinylated probe, 635/667 nm fluorescence, primary screen (AID 1099); conditions: small-molecule microarray, higher = more signal;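 also: score merges 667nm spot fluorescence with signal to noise across triplicate slides; reference of the scale not given here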
[3] = probe aCHRDL2 binding to arrayed compounds – biochemical, biotinylated probe, 635/667 nm fluorescence, primary screen (AID 1100); conditions: small-molecule microarray, higher = more signal
[4] = change in splice reporter luminescence, either direction, cell-based, HEK293, spliceosome inhibition project, primary screen (AID 1101); conditions: HEK293 splicing luciferase reporter, 24 h, higher = more signal, called active from +8 up or from −8 down;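 also: HEK293 cells carrying a splicing-competent luciferase reporter gene; test concentration not given here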
[5] = target: Fibroblast growth factor 10 (Homo sapiens) (UniProt O15520); assay: compounds binding fibroblast growth factor 10 – biochemical, small-molecule microarray, 635 nm fluorescence, primary screen (AID 1102); conditions: FGF10 binding, fluorescence 635 nm, higher = more signal
[6] = system: glycogen synthase kinase-3 (GSK3A per assay name; protocol says GSK3B); assay: compounds binding glycogen synthase kinase-3 – biochemical, small-molecule microarray, 635 nm fluorescence, GSK3A, primary screen (AID 1103); conditions: fluorescence 635 nm, higher = more signal; also: the record names both GSK3A and GSK3B
[7] = target: Epidermal growth factor receptor (Homo sapiens) (UniProt P00533); assay: compounds binding epidermal growth factor receptor – biochemical, small-molecule microarray, 635 nm fluorescence, primary screen (AID 1104); conditions: EGFR binding, higher = more signal;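 also: score merges 667 nm emission intensity with spot signal to noise over triplicate slides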
[8] = target: Follistatin-related protein 3 (Homo sapiens) (UniProt O95633); assay: compounds binding follistatin-related protein 3 – biochemical, small-molecule microarray, 635 nm fluorescence, primary screen (AID 1105); conditions: FSTL3 binding, higher = more signal;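 also: score merges emission near 667 nm and signal to noise per printed spot across three slides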
[9] = target: Dickkopf-related protein 1 (Homo sapiens) (UniProt O94907); assay: small molecules binding DKK1 protein – biochemical, small-molecule microarray, 635 nm fluorescence scan, primary screen (AID 1106); conditions: higher = more signal;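 also: score merges emission near 667 nm with signal to noise over three replicate slides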
[10] = system: Inhibin beta A chain (activin A); assay: small molecules binding activin A – biochemical, small-molecule microarray, 635 nm fluorescence scan, primary screen (AID 1107); conditions: INHBA, higher = more signal;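 also: mouse activin A protein probed at 4.33 µg/mL on printed slides; score merges bound-protein fluorescence near 667 nm with spot signal-to-noise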

Sequence of Fibroblast growth factor 10 (Homo sapiens) (O15520 whole entry, looked up): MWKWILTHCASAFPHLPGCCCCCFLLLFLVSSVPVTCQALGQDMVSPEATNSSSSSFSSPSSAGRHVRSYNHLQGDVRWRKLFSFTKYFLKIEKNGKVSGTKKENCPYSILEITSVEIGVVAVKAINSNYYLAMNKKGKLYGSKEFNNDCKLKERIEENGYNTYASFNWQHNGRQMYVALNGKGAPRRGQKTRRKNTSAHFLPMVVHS
Sequence of Epidermal growth factor receptor (Homo sapiens) (P00533 whole entry, looked up): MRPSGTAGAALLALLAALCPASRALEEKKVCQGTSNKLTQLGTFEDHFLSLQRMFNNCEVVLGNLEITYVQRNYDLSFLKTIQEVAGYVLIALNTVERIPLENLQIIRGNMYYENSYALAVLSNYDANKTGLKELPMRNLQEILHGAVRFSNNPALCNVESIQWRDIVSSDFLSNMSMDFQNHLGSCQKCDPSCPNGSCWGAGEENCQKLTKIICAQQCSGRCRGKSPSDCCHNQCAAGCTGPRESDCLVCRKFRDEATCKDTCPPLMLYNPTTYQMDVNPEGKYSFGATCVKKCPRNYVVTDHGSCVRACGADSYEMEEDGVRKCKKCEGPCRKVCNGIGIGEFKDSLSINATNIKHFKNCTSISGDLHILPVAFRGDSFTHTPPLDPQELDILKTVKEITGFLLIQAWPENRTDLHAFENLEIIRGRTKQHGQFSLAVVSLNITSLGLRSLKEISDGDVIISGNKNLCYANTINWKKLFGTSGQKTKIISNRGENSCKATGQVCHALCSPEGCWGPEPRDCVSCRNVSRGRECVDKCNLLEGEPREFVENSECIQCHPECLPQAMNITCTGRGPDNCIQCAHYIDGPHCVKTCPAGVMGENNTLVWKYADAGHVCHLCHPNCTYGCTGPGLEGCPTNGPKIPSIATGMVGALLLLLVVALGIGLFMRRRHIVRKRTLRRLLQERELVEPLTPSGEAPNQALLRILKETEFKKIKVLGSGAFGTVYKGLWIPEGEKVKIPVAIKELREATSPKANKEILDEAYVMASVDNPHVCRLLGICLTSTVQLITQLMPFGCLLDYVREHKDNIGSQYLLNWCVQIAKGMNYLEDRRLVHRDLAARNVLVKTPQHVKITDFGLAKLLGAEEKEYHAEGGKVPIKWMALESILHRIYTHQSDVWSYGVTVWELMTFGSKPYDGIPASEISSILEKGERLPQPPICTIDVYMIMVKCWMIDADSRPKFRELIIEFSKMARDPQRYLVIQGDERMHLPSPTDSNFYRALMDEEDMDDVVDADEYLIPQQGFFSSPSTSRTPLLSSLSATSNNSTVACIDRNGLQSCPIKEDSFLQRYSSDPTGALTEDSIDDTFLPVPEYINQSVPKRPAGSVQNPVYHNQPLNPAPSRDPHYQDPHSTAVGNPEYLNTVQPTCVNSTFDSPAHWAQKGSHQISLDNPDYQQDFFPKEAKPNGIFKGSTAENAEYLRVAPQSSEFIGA
Sequence of Follistatin-related protein 3 (Homo sapiens) (O95633 whole entry, looked up): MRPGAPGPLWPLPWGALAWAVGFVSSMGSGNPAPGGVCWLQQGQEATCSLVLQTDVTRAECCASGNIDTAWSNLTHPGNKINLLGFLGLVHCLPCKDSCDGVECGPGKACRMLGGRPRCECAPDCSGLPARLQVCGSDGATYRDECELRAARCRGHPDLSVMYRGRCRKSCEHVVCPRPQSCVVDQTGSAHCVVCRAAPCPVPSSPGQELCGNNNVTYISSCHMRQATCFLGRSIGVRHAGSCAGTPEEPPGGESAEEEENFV
Sequence of Dickkopf-related protein 1 (Homo sapiens) (O94907 whole entry, looked up): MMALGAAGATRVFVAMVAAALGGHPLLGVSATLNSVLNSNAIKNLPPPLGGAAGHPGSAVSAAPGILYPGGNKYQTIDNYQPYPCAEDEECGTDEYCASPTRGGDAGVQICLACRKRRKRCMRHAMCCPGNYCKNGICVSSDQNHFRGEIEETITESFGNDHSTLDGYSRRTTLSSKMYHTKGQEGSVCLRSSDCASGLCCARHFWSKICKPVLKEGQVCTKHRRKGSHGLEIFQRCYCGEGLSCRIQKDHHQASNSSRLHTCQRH

SMILES | composite z-score [1] | composite z-score [2] | composite z-score [3] | z-score [4] | composite z-score [5] | composite z-score [6] | composite z-score [7] | composite z-score [8] | composite z-score [9] | composite z-score [10]
CCN1C(=O)[C@H]2[C@H]3[C@H](O)[C@H](O)CC(=NOC[C@@H](O)[C@H]4O[C@@H]5OC(C)(C)O[C@@H]5[C@H]4O)[C@@H]3CC[C@H]2C1=O | 1.03 | -0.242 | -0.461 | 0.217 (inactive) | 0.203 | -0.246 | 0.227 | 0.24 | 0.284 | 0.46
CC(C)(C)N1C(=O)[C@H]2[C@H]3[C@H](O)[C@H](O)CC(=NNC(=O)OCc4ccccc4)[C@H]3CC[C@H]2C1=O | -0.195 | 0.0773 | -0.525 | -0.422 (inactive) | 0.72 | 0.792 | 0.208 | 0.889 | 0.608 | -1.06
O=C1[C@H]2[C@H]3[C@H](O)[C@H](O)CC(=NO[C@@H]4O[C@H](CO)[C@@H](O)[C@H](O)[C@H]4O)[C@H]3CC[C@H]2C(=O)N1c1ccc(F)cc1F | -0.134 | 0.0579 | 0.129 | 0.324 (inactive) | -0.0077 | -0.444 | 0.172 | 0.0345 | -0.494 | -1.81
CCN1C(=O)[C@H]2[C@H]3[C@H](O)[C@H](O)CC(=NNC(=O)OCc4ccccc4)[C@@H]3CC[C@H]2C1=O | -0.16 | 0.118 | 0.78 | -0.176 (inactive) | -0.163 | -0.612 | -0.241 | -0.0709 | 0.131 | -0.291
CC(C)=CCCC(C)=CCON=C1C[C@@H](O)[C@@H](O)[C@@H]2[C@@H]3C(=O)N(c4cccc(Oc5ccccc5)c4)C(=O)[C@@H]3CC[C@H]12 | 0.0643 | -0.183 | -0.2 | 0.467 (inactive) | 0.411 | 0.286 | 0.348 | 0.751 | 0.419 | 0.657
COC(=O)[C@H](C)NC(=O)CCC1CC(OC(=O)NCCc2ccc(F)cc2)CC2(CCCC(COC(=O)NCCOc3ccccc3)O2)O1 (stereo not given in full) | 0.612 | -0.244 | -0.224 | 0.587 (inactive) | 0.762 | 1.01 | 0.538 | 0.781 | 0.652 | -0.455
O=C1C[C@@H](O)[C@@H](O)[C@@H]2[C@@H]3C(=O)N(Cc4ccccc4)C(=O)[C@@H]3CC[C@H]12 | 0.465 | -0.0382 | -0.506 | -0.0414 (inactive) | 0.56 | 0.331 | 0.564 | 0.643 | 0.608 | 0.3
COc1ccc(COC(=O)NN=C2C[C@@H](O)[C@@H](O)[C@@H]3[C@@H]4C(=O)N(C[C@@H]5CCCO5)C(=O)[C@@H]4CC[C@H]23)cc1 | -0.321 | 1 | 1.26 | 0.0734 (inactive) | -0.494 | -0.797 | -0.211 | -1 | -0.746 | 0.229
CCOC(=O)CCN1C(=O)[C@H]2[C@H]3[C@H](O)[C@H](O)CC(=NOCC=C(C)CCC=C(C)C)[C@@H]3CC[C@H]2C1=O | 0.255 | 0.333 | -0.202 | 0.0459 (inactive) | 1.15 | 0.659 | 1.17 | 0.825 | 0.606 | -0.259
CCOC(=O)[C@H](Cc1ccccc1)NC(=O)CCC1CC(OC(=O)NCCc2ccc(F)cc2)CC2(CCCC(COC(=O)NCCOc3ccccc3)O2)O1 (stereo not given in full) | 0.87 | -0.119 | -0.442 | -0.421 (inactive) | 0.979 | 1.28 | 0.597 | 1.31 | 1.05 | -0.155
CC=CC1=C(CO)[C@H](O)[C@H]2O[C@H]2[C@@H]1O | 0.134 | -0.416 | -1.13 | 0.666 (inactive) | 0.733 | 0.403 | 0.148 | 0.608 | 0.943 | 0.161
CC(CCN1CCCc2nc(C)c(C)cc21)=NOC[C@@H](C)[C@H](OCc1ccccc1)C(C)C | -0.438 | -0.359 | -0.623 | -0.81 (inactive) | -0.569 | -0.715 | -0.771 | -0.413 | -0.265 | 0.356
CC(C)[C@@H](OCc1ccccc1)[C@H](C)CON=C1[C@H]2CCn3c(=O)n(-c4ccccc4)c(=O)n3[C@H]2[C@H](O)[C@@H]2O[C@H]12 | 0.552 | -0.0364 | -0.562 | 3.43 (inactive) | 0.785 | 0.227 | 0.329 | 0.0089 | 1.24 | 0.236
CC(CCN1CCCc2nc(C)c(C)cc21)=NOC[C@@H](O)COCc1ccco1 | 1.22 | 1.57 | -0.216 | 0.58 (inactive) | 1.56 | 1.22 | 1.76 | 1.6 | 2.25 | 1.96
COc1ccc(O[C@H]2C=C[C@@H](C#Cc3ccccc3)O[C@@H]2CO)cc1 | 0.544 | -0.139 | -0.253 | 1.45 (inactive) | 0.535 | -0.139 | 0.316 | -0.0229 | 0.377 | 1.08
CCC1=NOC(CCC2CC(OC(=O)NCc3cccc4c3OCO4)CC3(CCCC(COC(=O)NCCc4ccc(Cl)cc4)O3)O2)C1 (stereo not given) | 0.354 | -0.0936 | -0.341 | 0.116 (inactive) | 1.41 | 0.173 | -0.0917 | 0.147 | 0.119 | 0.0081
CC(C)=NOC(C)CN1CCCCc2nc(C)c(C)cc21 (stereo not given) | 0.284 | -0.261 | -0.331 | 0.19 (inactive) | 0.151 | 0.0285 | 0.468 | 0.473 | 0.619 | 1.04

SMILES | composite z-score [1] | composite z-score [2] | composite z-score [3] | z-score [4] | composite z-score [5] | composite z-score [6] | composite z-score [7] | composite z-score [8] | composite z-score [9] | composite z-score [10]
CC(C)=CCCC(C)=CCON=C1[C@H]2CCn3c(=O)n(-c4ccccc4)c(=O)n3[C@H]2[C@H](O)[C@@H]2O[C@H]12 | 1.05 | -0.229 | -0.55 | 1.77 (inactive) | 0.726 | 1.26 | 0.752 | 1.25 | 0.912 | 0.722
CO[C@@H]1COC(=O)[C@H](COCc2ccccc2)NC(=O)CC=C[C@@H](C)[C@H](OC)COC(=O)[C@@H](C)NC(=O)CC=C[C@H]1C | 1.57 | -0.556 | -0.97 | 0.0772 (inactive) | 0.0278 | -0.314 | 0.378 | 0.754 | 1.16 | 1.84
COc1ccc(O[C@H]2C=C[C@@H](c3ccccc3)O[C@@H]2COC(=O)NCc2cccc3ccccc23)cc1 | -0.101 | 0.0187 | 0.173 | -0.134 (inactive) | 0.0748 | -0.131 | -0.168 | 0.1 | 0.269 | 0.763
CCc1cc2c(nc1CC)CCN(CCC(C)=NOC[C@@H](C)[C@H](OCc1ccccc1)C(C)C)C2 | -0.482 | -0.375 | -0.244 | -1.3 (inactive) | -1.58 | -1.04 | -0.812 | -1.28 | -1.06 | -0.187
CC(=O)OC[C@H]1O[C@H](CC=NOC(C)CN2CCCCc3nc(C)c(C)cc32)C=C[C@@H]1OC(C)=O (stereo not given in full) | 1.14 | -0.0799 | -0.199 | 0.375 (inactive) | 0.83 | 1.31 | 1.59 | 1.31 | 1.68 | 1.13
CCOC(=O)CCN1C(=O)[C@H]2[C@@H]3C(=CC[C@H]2C1=O)C(=O)[C@H]1O[C@H]1[C@H]3O | 1.1 | -0.33 | -0.291 | 6.66 (inactive) | -0.632 | -0.837 | -0.0633 | -1.16 | -0.324 | -0.483
CC(CCN1CCCc2nc(C)c(C)cc21)=NO[C@@H](C)c1cn([C@H](CO)Cc2ccccc2)nn1 | 0.531 | -0.264 | -0.388 | 0.867 (inactive) | 0.817 | 0.471 | 0.666 | 0.698 | 0.928 | 1.19
CCN1C(=O)[C@H]2[C@H]3[C@H](O)[C@H](O)CC(=NO[C@@H]4O[C@H](COC(C)=O)[C@@H](OC(C)=O)[C@H](OC(C)=O)[C@H]4OC(C)=O)[C@@H]3CC[C@H]2C1=O | 0.579 | 0.0594 | -0.601 | 0.5 (inactive) | 0.868 | 0.612 | 0.591 | 1.11 | 0.735 | -0.371
CC(=O)OC[C@H]1O[C@H](CC=NO[C@H](C)c2cn([C@@H]3COC[C@H]3O)nn2)C=C[C@@H]1OC(C)=O | 0.197 | -0.185 | -0.434 | -1.06 (inactive) | 0.172 | 0.0915 | 0.476 | 0.255 | 1.1 | 0.257
CCOC(=O)CCN1C(=O)[C@H]2[C@H]3[C@H](O)[C@H](O)CC(=NO[C@@H]4O[C@H](CO)[C@@H](O)[C@H](O)[C@H]4O)[C@@H]3CC[C@H]2C1=O | 0.839 | -0.188 | -0.573 | -0.104 (inactive) | 1.04 | 1.26 | 1.05 | 1.37 | 1.27 | 0.898
COC(=O)[C@H](C)NC(=O)CCC1CC(OC(=O)NCc2cccc3ccccc23)CC2(CCCC(COC(=O)NCCc3ccccc3OC)O2)O1 (stereo not given in full) | 0.906 | -0.0471 | -0.433 | -0.105 (inactive) | 1.23 | 1.12 | 0.454 | 1.25 | 0.686 | -0.267
C#CCCCON=C1[C@H]2CCn3c(=O)n(Cc4cc5c(cc4Cl)OCO5)c(=O)n3[C@H]2[C@H](O)[C@@H]2O[C@H]12 | 0.216 | -0.23 | -0.648 | -0.0845 (inactive) | 0.914 | 0.557 | 0.664 | 0.641 | 0.541 | 0.0951
CC(CCN1CCCc2nc(C)c(C)cc21)=NO[C@H](C)c1cn([C@@H]2COC[C@H]2O)nn1 | 0.389 | -0.156 | -0.519 | 0.169 (inactive) | 0.667 | 1.11 | 1.06 | 0.884 | 0.902 | 1.26
CCOC(=O)[C@H](CC(C)C)NC(=O)CCC1CC(OC(=O)NCCc2ccc(F)cc2)CC2(CCCC(COC(=O)NCCOC)O2)O1 (stereo not given in full) | 0.745 | 0.0045 | -0.411 | -0.0891 (inactive) | 1.15 | 0.953 | 0.633 | 1.36 | 0.96 | -0.0586
COC(=O)[C@@H]1CC[C@H](C)[C@@H](c2ccc(C)cc2)N1C(=O)c1ccc(C=NO[C@@H](C)c2cc(-c3c(C)cc(C)cc3C)no2)cc1 | 0.321 | -0.12 | -0.144 | -1.04 (inactive) | 0.418 | 0.738 | 0.51 | 0.242 | 0.675 | 0.598
COC(=O)[C@H](C)NC(=O)CCC1CC(OC(=O)NCCc2ccc(F)cc2)CC2(CCCC(COC(=O)NCCc3ccccc3OC)O2)O1 (stereo not given in full) | 0.557 | -0.0554 | -0.494 | -0.221 (inactive) | 1.11 | 1.05 | 0.484 | 1.16 | 1.26 | 0.176
